This is an account of results in PubChem BioAssay AID1347075 (National Center for Advancing Translational Sciences (NCATS), 2019).

Out of some 400,000 compounds screened, about 5,500 (1.4%) were called active. Where a call stands in place of a potency, no number is given. Not shown: some 9% with an inconclusive outcome. Calls come from the whole dose curve; as a rule, active = well fitted cell-killing curve with a large enough effect; inconclusive = small, poorly fitted or top-dose-only effect, or effect the other way; inactive = flat fitted curve, though single readings scatter. Many of the other results were omitted from the sample, so actives are more common in it than they were.
Potency is the fitted concentration of half-maximal effect.

This experiment is described as follows: qHTS assay for MDR1-selective chemotherapeutics: Primary screen using the parental adenocarcinoma cell KB-3-1. Note: nearly all actives have a fitted effect of over 60% in size. The settings on record: KB-3-1 viability, CellTiter-Glo ATP luminescence, 72 h; series mostly up to 46.1 µM. In a few lines: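 Viability of parental KB-3-1 cells, measured by CellTiter-Glo luminescence, followed a 72 h incubation at 37 °C with pinned compounds in phenol-red-free DMEM containing 10% FBS.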
A general note: qHTS replaces the single test concentration by a dilution series.
On to `CC1(C(=O)NCc2ccco2)Cc2c(-c3ccc4c(c3)OCO4)ccnc2O1` (configuration not stated), for which the Potency was 2.59 µM (active).

For the compound `CCc1cc2c(NC(Cc3ccccc3)C(=O)O)ncnc2s1` (configuration not stated), the Potency entry is “inactive”.

As for `CCOc1ccc(OCC)c(NC(=O)c2cc(C)nc3c2c(C)nn3-c2cccc(Cl)c2C)c1`, the Potency entry is “inactive”.

Consider `COc1ccccc1C(=O)Nc1nc2nc(-c3ccccc3)cc(=O)n2[nH]1`, for which the Potency result is “inactive”.

`Cc1ccc([N+](=O)[O-])cc1S(=O)(=O)N1CCCN(C)CC1`: the Potency entry is “inactive”.

Consider `O=C1CCCC2=C1[C@@]1(CCC(c3ccccc3)C1)N=C(Nc1nc3ccccc3o1)N2` (some centres not stated), for which the Potency entry is “inactive”.

As for `COCCn1c(CCC(=O)Nc2cc(C)ccc2C)nc2cccnc21`, the Potency result is “inactive”.

As for `COc1cc2c(cc1OC)CN(C(=O)c1cc(=O)c3ccccc3o1)CC2`, the Potency is 2.91 µM (active).

For `CCOc1ccc(Br)cc1S(=O)(=O)N1CCC(C(=O)O)CC1`, the Potency entry was “inactive”.

On to `CCOC(=O)c1ccc2c(c1)nc(C)n2CC`, for which the Potency result was “inactive”.

With `Cc1ccc(C(=O)COC(=O)C(Cc2c[nH]c3ccccc23)NC(=O)c2ccc(Br)cc2)cc1` (configuration not stated), the Potency result was “inactive”.

For `O=C(/C=C/c1ccc(Cl)cc1)N1CCN(c2ccccc2[N+](=O)[O-])CC1`, the Potency result is “inactive”.

Consider `CCOC(=O)c1cc2ccccc2n1CC(=O)c1ccccc1`, for which the Potency entry is “inactive”.

`Cc1ccc(N2CCN(C(=O)CCc3c(C)nc4c(c3C)c(=O)n(C)c(=O)n4C)CC2)c(C)c1`: the Potency entry is “inactive”.

With `COc1ccc(-c2ccc(=O)n(CC(=O)Nc3ccc(Br)cc3F)n2)cc1`, the Potency result was “inactive”.

On to `CCc1ccc(NC(=O)CN2CCSc3ccc(S(=O)(=O)N4CCCC4)cc32)cc1`, for which the Potency is 16.4 µM (active).

For `COc1ccccc1NC(=O)c1cc(C2CC2)nc2c1c(C)nn2-c1ccc(C)cc1`, the Potency result is “inactive”.

For the compound `O=C(NCc1ccc2c(c1)OCO2)c1cc([N+](=O)[O-])ccc1N1CCOCC1`, the Potency was 5.17 µM (active).

On to `CN1CCN(c2ccc(NC(=O)c3ccc4c(c3)OCCO4)cc2Cl)CC1`, for which the Potency result is “inactive”.

Take `CCC(Oc1ccccc1)C(=O)OCC(=O)Nc1c(C)nn(-c2ccccc2)c1C` (configuration not stated): the Potency result was “inactive”.

For the compound `CCCCCn1c(=O)[nH]c2cc(C(=O)NCCN(C)CCCC)ccc2c1=O`, the Potency entry was “inactive”.

As for `CC(=O)Nc1cccc(-c2ccnc3c2CC(C)(C(=O)NCc2ccco2)O3)c1` (configuration not stated), the Potency entry is “inactive”.

With `COC(=O)c1ccccc1NC(=O)c1cc(-c2ccccc2O)no1`, the Potency entry was “inactive”.

In the case of `COc1ccc(Nc2ncc(C(=O)N3CCN(c4ccccc4OC)CC3)c3ccccc23)cc1`, the Potency result is “inactive”.

As to `CCOC(=O)C(Cc1ccccc1)NC(=O)CCc1c(C)nc2c(c(C)nn2-c2ccc(C)c(C)c2)c1C` (configuration not stated), the Potency result is “inactive”.

For the compound `CCOc1ccc(C(=O)c2cn(Cc3ccccc3OC)c3ccc(F)cc3c2=O)cc1`, the Potency result is “inactive”.

With `CC1CCCCN1Cc1c(O)ccc2c(=O)c(-c3cccc(Cl)c3)c(C(F)(F)F)oc12` (configuration not stated), the Potency entry is “inactive”.

Turning to `COc1ccc(-c2csc(-c3c(N)c(C(=O)c4ccc(OC)c(OC)c4)n4ccccc34)n2)cc1`, the Potency entry was “inactive”.

For the compound `CC(C)OC(=O)CN1C(=O)C(=O)c2ccccc21`, the Potency is 18.4 µM (active).

In the case of `Cc1oc2ccc(O)c(CN3CCOCC3)c2c1C(=O)Nc1cccc(Cl)c1C`, the Potency result was “inactive”.

For `O=C(Nc1ccccc1Cl)/C(Cl)=C(\Cl)S(=O)c1ccccc1` (configuration not stated), the Potency is 6.51 µM (active).

As to `COc1ccccc1CN1CCC(CNC(=O)c2cnn(-c3cccc(Cl)c3)c2C2CCN(C(=O)OC(C)(C)C)CC2)CC1`, the Potency entry is “inactive”.

For the compound `O=C1CCCN1C(=O)COc1ccc([N+](=O)[O-])cc1`, the Potency result is “inactive”.

On to `CCOC(=O)C1=C(CN2CCc3ccccc32)NC(=O)NC1c1ccc(Cl)cc1` (configuration not stated), for which the Potency entry is “inactive”.

On to `COc1cccc(CNC(=O)C2CCN(S(=O)(=O)c3ccc4c(ccn4C)c3)CC2)c1`, for which the Potency result was “inactive”.

For `Cc1ccc(-c2noc(CSc3nnc(-c4ccc(Cl)cc4)n3C)n2)cc1`, the Potency result is “inactive”.

Take `CCOC(=O)N1CCN(S(=O)(=O)c2ccc(Br)cc2)CC1`: the Potency result is “inactive”.

For `O=C(Nc1cc(S(=O)(=O)N2CCCCC2)ccc1Cl)C1COc2ccccc2O1` (configuration not stated), the Potency entry was “inactive”.

As for `Cc1ccc(-c2cnc(C3CC3)o2)cc1S(=O)(=O)Nc1cccc(C)c1C`, the Potency result was “inactive”.

Consider `O=C(c1cc(Cl)cc(Cl)c1)N1CCC(=O)N(C(COCc2ccccc2)Cc2ccccc2)CC1` (configuration not stated), for which the Potency entry is “inactive”.

As for `COc1ccc(C)c(Cn2c(-c3nonc3N)nc3ccccc32)c1`, the Potency is 2.31 µM (active).

For `COc1ccc(C(C#N)=C2C=CC(=NO)c3ccccc32)cc1`, the Potency was 0.82 µM (active).

For the compound `CCN1CCN(c2ncnc3c2cnn3-c2ccc(C)c(C)c2)CC1`, the Potency entry is “inactive”.

In the case of `NCCCNC(=S)NCCCN(Cc1ccc(Cl)cc1)c1ccc(Br)cn1`, the Potency result is “inactive”.

Take `CN(C)C1=C2C=CC=CC2/C(=C2/C=Cc3ccccc32)C=C1` (configuration not stated): the Potency result was “inactive”.

Take `CCN(C(=O)COc1ccc(C(=O)c2ccccc2)cc1)c1ccccc1`: the Potency entry is “inactive”.

Regarding `N#Cc1ccc(C(=O)Nc2nc(-c3cccs3)c(C(=O)C(F)(F)F)s2)cc1`, the Potency was 5.8 µM (active).

Take `CCN(CC)CCNc1ccc(Cl)cc1[N+](=O)[O-]`: the Potency result is “inactive”.

As for `CN(C)c1ccc(C(CNS(=O)(=O)c2cc(F)ccc2F)N2CCOCC2)cc1` (configuration not stated), the Potency result was “inactive”.

As to `Cc1ccc(C)c(N2CCN(C(=O)Cn3ncc4c(=O)oc5ccc(C)cc5c43)CC2)c1`, the Potency entry is “inactive”.

In the case of `CCCN(CCC)c1c([N+](=O)[O-])c(=O)oc2ccccc12`, the Potency entry is “inactive”.

In the case of `COc1ccc(C2C(C(C)=O)=C(O)C(=O)N2CCc2c[nH]c3ccccc23)cc1` (configuration not stated), the Potency result was “inactive”.

In the case of `CC1CCN(S(=O)(=O)c2ccc3c(ccn3CCC(=O)NCc3ccc(N(C)C)cc3)c2)CC1`, the Potency result is “inactive”.

Consider `COc1cc(C(=O)Nc2ccc(OCc3cc(=O)n4cc(C)sc4n3)cc2)cc(OC)c1OC`, for which the Potency entry is “inactive”.

Turning to `O=C(CCS(=O)(=O)c1cc(Br)cc2c1N(C(=O)C1CC1)CC2)Nc1ccc(Br)cc1F`, the Potency result was “inactive”.

For the compound `COc1cccc(C(c2c(O)cc(C)n(Cc3ccco3)c2=O)N2CCN(c3ccccc3)CC2)c1` (configuration not stated), the Potency entry was “inactive”.

As for `CN(C)c1ccc(/C=N\Nc2ccc([N+](=O)[O-])cc2[N+](=O)[O-])cc1Cl`, the Potency entry is “inactive”.

Regarding `COc1ccc(C(=O)/C=C/Nc2ccccn2)cc1`, the Potency entry is “inactive”.

For `CCn1c(=O)c(=O)n(CC)c2cc(S(=O)(=O)N3CCc4ccccc43)ccc21`, the Potency was 20.6 µM (active).

Consider `CCN1/C(=C\c2ccc3ccccc3[n+]2CC)Sc2cc(C)ccc21`, for which the Potency was 4.61 µM (active).

In the case of `COc1cc(C(O)c2nc(-c3cccc(C(=O)O)c3)cs2)ccc1F` (configuration not stated), the Potency result was “inactive”.

For `COc1ccc(-c2ccc3ncnc(NCc4cccs4)c3c2)cc1OC`, the Potency entry was “inactive”.

Consider `COc1ccccc1NC(=O)CSC1=Nc2ccccc2C2=NC(CC(=O)NCc3cccs3)C(=O)N12` (configuration not stated), for which the Potency result was “inactive”.

As for `CCOCCC(=O)Nc1ccc2c(c1)c(=O)n(C)n2-c1ccc2ccccc2c1`, the Potency is 3.66 µM (active).

For the compound `CCOC(=O)c1ccc(NC(=O)c2c(NCc3cccc(OC)c3)sc3c2CCC3)cc1`, the Potency result is “inactive”.

With `COc1ccc(-c2nn(CC(=O)NC3CCCC3)c3c2cnc2ccc(F)cc23)cc1`, the Potency result is “inactive”.

Regarding `Cn1c(C(=O)N2CCC(C(=O)N3CCN(c4ccccc4)CC3)CC2)cc2sccc21`, the Potency entry is “inactive”.

In the case of `COc1ccc(-c2nn3c(=O)cc(CN4CCN(C(=O)c5ccc(OC)c(OC)c5)CC4)nc3s2)cc1`, the Potency entry is “inactive”.

Consider `Cc1ccc(C)c(Cn2c(C)c(CNCc3ccc(F)cc3)c(C(=O)O)c2C)c1`, for which the Potency entry is “inactive”.

In the case of `O=C(Cn1nnc(-c2ccc3c(c2)OCO3)n1)NCc1ccco1`, the Potency entry was “inactive”.

Consider `C=CCn1c(SCC(=O)NC(=O)Cc2ccccc2)nc2ccccc2c1=O`, for which the Potency entry was “inactive”.

For the compound `Cc1cc(C(=O)CSc2nc(N)cc(=O)[nH]2)c(C)n1CCc1ccc(Cl)cc1`, the Potency result was “inactive”.

Turning to `CC(C)Cn1c(-c2ccc(S(=O)(=O)N3CCOCC3)cc2)csc1=Nc1cc(Cl)ccc1Cl`, the Potency result is “inactive”.

For the compound `Cc1c(/C=N/N2C(=O)C3C4C=CC(C4)C3C2=O)c2ccccc2n1C` (configuration not stated), the Potency entry is “inactive”.

`O=C(CSc1nnc(-c2ccncc2)n1-c1ccccc1)Nc1ccc(Cl)c(Cl)c1`: the Potency result is “inactive”.

Turning to `CC(=O)c1cccc(NC(=O)c2nc(-c3ccccc3)n(-c3cccc(C)c3)n2)c1`, the Potency entry was “inactive”.

As to `CCOC(=O)C(=Cc1ccccc1)C(=O)c1ccccc1`, the Potency is 20.6 µM (active).

As for `Cc1ccc(Nc2nc(-c3ccc(O)cc3O)cs2)nc1`, the Potency was 20.6 µM (active).

For `COC(=O)c1c(C)oc(C)c1S(=O)(=O)Nc1ccc(C(C)C)cc1`, the Potency was 3.26 µM (active).

As to `O=C(OC/C=C/CSc1nnc(-c2cccc3ccccc23)o1)c1ccc(F)cc1`, the Potency result was “inactive”.

As to `Cc1cc(C)c(NC(=O)Cn2c(SCC(=O)NCc3ccccc3)nc3ccccc32)c(C)c1`, the Potency entry is “inactive”.

With `COc1ccc(CCNC(=O)c2cc3cccc4c3n2CC(C)S4)c(OC)c1OC` (configuration not stated), the Potency result is “inactive”.

Turning to `Cc1ccc(Nc2c(-c3ccc(C)s3)nc3ccccn23)cc1`, the Potency result is “inactive”.

Regarding `CC(=O)c1c(C)[nH]c(C(=O)COc2ccc3c(C)cc(=O)oc3c2)c1C`, the Potency is 14.6 µM (active).

As for `Cc1ccccc1CNC(=O)c1cccc(NC(=O)c2nsc3ccccc23)c1`, the Potency entry is “inactive”.

In the case of `C[C@H]1CN(c2ccc(Br)cc2)C(=O)[C@@H]1CC(=O)Nc1ccc(Br)cc1`, the Potency result is “inactive”.

For `CN(Cc1cn(Cc2ccc(C(F)(F)F)cc2)nn1)C1CN(Cc2cn(Cc3ccc(C(F)(F)F)cc3)nn2)S(=O)(=O)C1` (configuration not stated), the Potency was 10.3 µM (active).

Take `O=C(Nc1ccc2c(c1)OCO2)c1cc(-c2cccc(Cl)c2)on1`: the Potency entry was “inactive”.

In the case of `Cc1[nH]n(-c2cccc(Cl)c2)c(=O)c1/C=N/n1c(C)nc2ccccc2c1=O`, the Potency is 10.3 µM (active).

Take `Cc1ccc(CSc2oc(-c3cccs3)nc2S(=O)(=O)c2ccc(C)cc2)cc1`: the Potency entry was “inactive”.

As for `COc1cccc(CNC(=O)c2nnn(CC(=O)Nc3cc(Cl)ccc3C)c2N)c1`, the Potency entry is “inactive”.

In the case of `CC(Nc1nc(N2CCCC2)nc2ccccc12)c1ccccc1` (configuration not stated), the Potency was 16.4 µM (active).

Turning to `COc1ccccc1NC(=O)c1cc(N2C(=O)C3C4CCC(C4)C3C2=O)ccc1Cl` (configuration not stated), the Potency result is “inactive”.

For `Cc1nnc(N2CCC(C(=O)Nc3ccc(F)cc3)CC2)c2nn(-c3ccc(Cl)cc3)c(C)c12`, the Potency result is “inactive”.

With `Cc1cc(C)c(C(=O)CSc2nc(C)cc(=O)[nH]2)c(C)c1`, the Potency result was “inactive”.

With `CC1=C(C(=O)OCc2ccc(C)cc2)C(c2c(Cl)cccc2Cl)CC(=O)N1` (configuration not stated), the Potency entry is “inactive”.

`Cc1ccc(OCCn2c(CNc3ccccc3C)nc3ccccc32)cc1`: the Potency result was “inactive”.
